Drawing on the supplement of paper PMC6555819, this text covers PBM binding z-score for seven sequences.

Common to all, as to assay: PBM binding z-score (relative to random genomic background probes); higher = stronger binding; sequences stand for … in GC…GCGATTGACAGCGTAGAATGAAGG
The test system of test [1] is FXR:RXRa (NR concentration 270 nM, RXRa partner concentration 90 nM). The method in brief: (§1)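 Custom Agilent 4×180K protein-binding microarrays carried double-stranded probes. Their 34-nt variable regions held direct-repeat seeds, single-nucleotide variants, half-site ablations and random human genomic background sequences. Arrays were incubated 1 h with ligand-free nuclear receptor dimers in PBS pH 7.4, 2% milk, 0.02% Triton X-100, 1 mM DTT, 0.2 mg/mL BSA and 0.4 mg/ml salmon testes DNA. Antibodies against each partner (one per run) detected binding, and scanned fluorescence was regression-normalized. Binding z-scores use random background probes as reference.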

The subject of test [2] is LXRa:RXRa (NR concentration 270 nM, RXRa partner concentration 90 nM). Summed up: as §1
Test [3] concerns LXRa homodimer (NR concentration 270 nM). The method in brief: as §1
Test [4] concerns LXRb:RXRa (NR concentration 270 nM, RXRa partner concentration 90 nM). The method in brief:
as §1

Test [5] has as its system LXRb homodimer (NR concentration 270 nM). Summed up: as §1
The subject of test [6] is PPARa:RXRa (NR concentration 270 nM, RXRa partner concentration 90 nM). The method in brief: as §1
Test [7] deals with PPARg:RXRa (NR concentration 180 nM, RXRa partner concentration 90 nM). The method in brief:
as §1

The subject of test [8] is PPARg:RXRa 270nM:90nM, anti-RXR (NR concentration 270 nM, RXRa partner concentration 90 nM). The method in brief:
as §1

The subject of test [9] is PPARg:RXRa 30nM:10nM, anti-RXR (NR concentration 30 nM, RXRa partner concentration 10 nM). Summed up: as §1
The test system of test [10] is PPARg:RXRa 90nM:30nM, anti-RXR (NR concentration 90 nM, RXRa partner concentration 30 nM). Summed up:
as §1

For test [11], the system named is PPARg:RXRa DBDmut IVT, anti-RXR (DBD mutation: RXRa K156A/R161A, NR concentration 270 nM, RXRa partner concentration 90 nM). The method in brief:
as §1

For test [12], the system named is PPARg:RXRa IVT, anti-PPARg (NR concentration 270 nM, RXRa partner concentration 90 nM). Summed up:
as §1

For test [13], the system named is PPARg DBDmut:RXRa IVT, anti-PPARg (DBD mutation: PPARg1 K132A/R137A, NR concentration 270 nM, RXRa partner concentration 90 nM). Summed up:
as §1

Test [14] concerns PPARg DBDmut IVT, anti-PPARg (DBD mutation: PPARg1 K132A/R137A, NR concentration 270 nM). The method in brief:
as §1

Test [15] concerns PPARg homodimer (NR concentration 180 nM). The method in brief:
as §1

Test [16] deals with PXR:RXRa (NR concentration 270 nM, RXRa partner concentration 90 nM). Summed up: as §1
Test [17] concerns PXR homodimer (NR concentration 270 nM). The method in brief:
as §1

The subject of test [18] is RARa:RXR (NR concentration 270 nM, RXRa partner concentration 90 nM). Summed up:
as §1

Test [19] deals with RARa homodimer (NR concentration 270 nM). Summed up: as §1
In test [20] the test system is RARb:RXRa (NR concentration 270 nM, RXRa partner concentration 90 nM). Summed up: as §1

As for TCTTGTCGATCAATAGAGGTTAAGAAAGTGCGCT, the PBM binding z-score in test [1] came to 0.786; in test [2] it was 3.69; in [3], 0.541; in test [4], 1.92; in test [5], 0.134; in test [6], 1.97. Further, the PBM binding z-score in test [7] was 0.144; in test [8], 1.76; in test [9] it was 2.67; in test [10], 1.98; in test [11] it was 1.37; in test [12], 0.566. The PBM binding z-score in [13] is 1.29; in [14] it was 0.928; in test [15] it was 0.669; in test [16], 2.97; in [17], 0.471; in test [18], 1.82. Also, the values for the PBM binding z-score in [19] and in [20] were -0.217 and 1.09, respectively.
Regarding AGAATGAGGTTACCAAAGATCAGGGCAACGCTTG, the PBM binding z-score in [1] was 2.12; in test [2], 6.55; in test [3] it was -0.189; in test [4] it was 3.11; in test [5], -0.372; in test [6], 3.61. In addition, the PBM binding z-score in [7] was 3.06; in [8], 3.12; in [9], 1.15; in test [10], 2.34; in test [11], 3.79; in test [12], 3.77. The PBM binding z-score in test [13] was 0.564; in [14], 0.291; in [15] it was 0.848; in test [16], 1.81; in test [17] it was -0.116; in test [18] it was 2.47. Besides, the PBM binding z-score in test [19] was -0.187; in test [20] it was 2.43.
Take GGAACGAGGGCATTCGAGTTGATAGAATGGCGAT: the PBM binding z-score in test [1] is 1.44; in test [2], 1.37; in [3], -0.262; in test [4], 0.195; in [5], -0.719; in [6] it was 1.27. In addition, the PBM binding z-score in test [7] was 0.965; in test [8], 0.758; in test [9], 0.0506; in test [10], 0.303; in test [11] it was 2.73; in test [12], 1.93. Moreover, the PBM binding z-score in test [13] is -0.165; in test [14], -0.814; in test [15], -0.265; in [16], 3.87; in test [17] it was 1.31; in test [18], 0.709. Moreover, the PBM binding z-score in test [19] was -0.629; in test [20], 1.69.
On to TAGCCTAGGGCATGCGGGCCAGTATAGTGTCGGC, for which the PBM binding z-score in test [1] was -0.782; in test [2] it was -0.599; in [3], -1.01; in test [4], -1.17; in test [5], -1.07; in [6] it was -0.591. Moreover, the PBM binding z-score is -0.378 in test [7]; -0.777 in [8]; -1.03 in [9]; -0.989 in [10]; -0.968 in test [11]; 0.354 in test [12]. The PBM binding z-score in [13] is -0.499; in test [14], -1.43; in test [15], -1.51; in [16], -0.802; in test [17], -0.955; in [18] it was -0.692. The PBM binding z-score in test [19] is -0.647; in test [20] it was 0.881.
Regarding TTACCAAGGTGAGCTGAGTTCGTTGATCCAACTC, the PBM binding z-score is 0.596 in test [1]; 0.237 in [2]; -0.394 in [3]; -0.0256 in test [4]; -1.28 in test [5]; 0.596 in test [6]. Also, the PBM binding z-score is -0.321 in [7]; 0.146 in test [8]; -0.237 in test [9]; 0.19 in [10]; 1.27 in [11]; 1.51 in test [12]. Further, the PBM binding z-score was -0.265 in test [13]; -0.637 in test [14]; -0.679 in [15]; 5.28 in test [16]; 2.22 in [17]; 0.594 in test [18]. Moreover, the PBM binding z-score in [19] is -0.779; in test [20] it was 1.04.
For the sequence CGAACGAGGCCATGAGTTGATAGCAAATGCCGAT, the PBM binding z-score was -0.039 in test [1]; -0.24 in test [2]; -0.636 in test [3]; -0.483 in test [4]; -1.01 in test [5]; 0.273 in test [6]. Besides, the PBM binding z-score in test [7] is 0.728; in test [8] it was 0.586; in test [9] it was -0.00312; in test [10] it was 0.44; in [11], 1.62; in test [12], 0.713. The PBM binding z-score in [13] is -0.17; in test [14], -0.886; in test [15], 0.125; in test [16] it was -0.17; in [17], -0.294; in [18] it was 0.133. The PBM binding z-score is -0.191 in test [19] and 0.941 in test [20].
CGTCAAAGTTCAAGGTAACGTACCAGAAAGCAGC: the PBM binding z-score in test [1] is 6.54; in test [2], 5.59; in [3], 3.17; in [4], 3.47; in test [5] it was 1.03; in [6], 4.79. The PBM binding z-score in test [7] was determined as 4.38; in test [8], 5.05; in test [9], 1.94; in test [10], 4.24; in [11] it was 0.681; in [12] it was 2.41. Moreover, the PBM binding z-score is 0.882 in test [13]; 0.599 in test [14]; 4.5 in test [15]; 4.28 in test [16]; 3.52 in test [17]; 3.57 in test [18]. In addition, the PBM binding z-score was determined as 2.48 in test [19] and 5.12 in test [20].
